This note sets out measurements from PubChem BioAssay.

Values joined by “and” are separate entries in the source; they are usually repeats but may differ in a detail not shown here. Equal values may be shown once. Unmarked numbers belong to inactive results.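 Rule for the calls: active = compounds whose cell count with miR-34 switched on is under 0.7 times the count with it off; inactive = the rest.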

A short description of the assay: sensitizers of A549 cells to miR-34 induction, primary screen, imaging, A549 dox-inducible miR-34, nuclei and caspase counts (AID 1347080). Note: test concentration not given here. As to conditions: A549 miR-34 inducible, Hoechst nuclei count, 48 h; hits give low values; cell number ratio, induced over uninduced.
Consider `c1ccc2c(c1)CCCc1cc(NCCN3CCOCC3)nnc1-2`, for which the fold change is 0.801.
Under `COC(=O)C1=CO[C@@H](C)[C@H]2CN3CCc4c([nH]c5ccccc45)[C@@H]3C[C@H]12` stands 0.773.
As for `CCCCC[C@H](O)/C=C/[C@@H]1[C@@H](CC(=O)CCCCC(=O)O)[C@@H](O)C[C@H]1O`, the fold change was 0.992 and 0.934.
In the case of `CCCCCCCCCCCCCCCC(=O)OCC(COP(=O)(O)O)OC(=O)CCCCCCCCCCCCCCC` (centres undefined), the fold change was 0.922.
Regarding `Cc1n[nH]c(=O)[nH]c1=O`, the fold change was 0.871.
As for `CCCCCCCCCCCCCCC[C@@H](O)[C@@H](N)CO`, the fold change is 0.968.
Under `CCCCC/C=C\C[C@@H](O)/C=C/C=C/C=C\[C@@H](O)CCCC(=O)O` stands 0.993; under `CCCCCCCCCCCCCCC[C@@H](O)[C@H](CO)NC(C)=O`, 1.08.
The same measure for `CCCCCC(=O)/C=C/[C@H]1[C@H](O)CC(=O)[C@@H]1C/C=C\CCCC(=O)O`: 0.973; for `CCCCCCCCCCCCC(O)C(=O)O` (centres undefined): 0.965 and 0.989; for `CCCCC[C@H](O)/C=C/[C@H]1OC(O)C[C@H](O)[C@@H]1C/C=C\CCCC(=O)O` (some centres undefined): 0.852.
As for `O[C@@H]1[C@@H](O)C=C2CCN3Cc4cc5c(cc4[C@H]1C23)OCO5` (some centres undefined), the fold change was 0.89.
The same measure for `COC(=O)[C@H]1[C@H]2C[C@@H]3c4[nH]c5cc(OC)ccc5c4CCN3C[C@H]2C[C@@H](OC(=O)/C=C/c2cc(OC)c(OC)c(OC)c2)[C@@H]1OC`: 0.865; for `CCCCCCCC/C=C\CCCCCCCC(=O)OCC(CO)OC(=O)CCCCCCC/C=C\CCCCCCCC` (centres undefined): 1.01.
The same measure for `CCCCCCCCCCCCCCCC(=O)NCCc1ccc(O)c(O)c1`: 0.93; for `CCCCC[C@H](O)/C=C/[C@@H]1[C@@H](C/C=C\CCCC(=O)O)[C@@H](O)C[C@@H]1O`: 0.891 and 0.917.
Under `CCCCCCCCCCCCCCCCOC[C@H](COP(=O)([O-])OCC[N+](C)(C)C)OC(=O)NC` stands 0.941 and 0.889; under `C[C@H](CCC(=O)NCC(=O)O)[C@H]1CC[C@H]2[C@@H]3[C@H](O)C[C@@H]4C[C@H](O)CC[C@]4(C)[C@H]3C[C@H](O)[C@]12C`, 0.862; under `CCCCCCCCCC(=O)OCC(CO)OC(=O)CCCCCCCCC` (centres undefined), 1.02.
As for `O=C(O)CCC/C=C\C[C@@H]1[C@@H](/C=C/[C@@H](O)COc2cccc(C(F)(F)F)c2)[C@H](O)C[C@@H]1O`, the fold change was 0.964 and 1.06.
The same measure for `CCCCC[C@H](O)/C=C/[C@@H]1[C@@H](CCCCCCC(=O)O)[C@@H](O)C[C@H]1O`: 0.91 and 0.991; for `CCCCC[C@H](O)/C=C/[C@@H]1[C@H]2C/C(=C/CCCC(=O)O)C[C@H]2C[C@H]1O`: 0.942; for `COc1c(O[C@@H]2O[C@H](CO)[C@@H](O)[C@H](O)[C@H]2O)cc2c(c1OC)-c1ccc(SC)c(=O)cc1C(NC(C)=O)CC2` (some centres undefined): 0.892.
Under `CCCCC(C)(O)C/C=C/[C@H]1[C@H](O)CC(=O)[C@@H]1CCCCCCC(=O)O` (some centres undefined) stands 0.933 and 0.881; under `CO[C@@H]1[C@@H](OC(N)=O)[C@@H](O)C(Oc2ccc3c(O)c(NC(=O)c4ccc(O)c(CC=C(C)C)c4)c(=O)oc3c2C)OC1(C)C` (some centres undefined), 0.855; under `CCCCCCCC/C=C\CCCCCCCCOC[C@H](COP(=O)([O-])OCC[N+](C)(C)C)OC(C)=O`, 0.905.
The same measure for `COc1ccc2c(OC)c3ccoc3nc2c1OC`: 0.86; for `CCCCCCCCCCCCCCCCCCOC[C@@H](O)COP(=O)([O-])OCC[N+](C)(C)C`: 0.968; for `C=C1CC[C@H](O)C/C1=C/C=C1\CCC[C@]2(C)[C@@H]([C@H](C)CC[C@@H](O)C(C)(C)O)CC[C@@H]12`: 1.03.
With `CCCCC[C@H](O)/C=C/[C@@H]1[C@@H](C/C=C\CCCC(=O)O)[C@H]2CO[C@@H]1C2`, the fold change is 0.992.
Regarding `CCCCC/C=C\C[C@@H](O)/C=C/C=C\C/C=C\CCCC(=O)O`, the fold change is 0.841.
For `C=C1C(c2ccc(C)cc2)=CCc2cc(C)cc(C)c21`, the fold change is 0.866.
Under `C[N+]1(C)C[C@@H](O)C[C@H]1C(=O)[O-]` stands 0.868; under `CCCCCC(O)/C=C/C=O` (centres undefined), 0.954; under `CCCCCCCCCCCCCCCC(=O)C1=C(O)C(CO)OC1=O` (centres undefined), 0.877.
As for `CCCCC[C@H](O)/C=C/[C@@H]1[C@H]2C/C(=C/CCCC(=O)O)O[C@H]2C[C@H]1O`, the fold change was 1.05.
The same measure for `CCCCCCCCCCCCCCCCCCOC[C@H](COP(=O)([O-])OCC[N+](C)(C)C)OC(C)=O`: 0.968 and 1; for `COC(C)(C)CCCC(C)C/C=C/C(C)=C/C(=O)O` (centres undefined): 0.916.
Under `COc1c(O)cc2c(c1O)C1OC(CO)C(O)C(O)C1OC2=O` (centres undefined) stands 0.91.
